From PubChem BioAssay
In the library only some 1.9% were active in any assay of this set; here they are far more common.
sEH act = activators of human soluble epoxide hydrolase; P34913; purified human sEH enzymatic activity, activator screen; activation, % at 2 µM; 91,000 tested, 0.04% active; in the data active = activation above about 37%
Target sequence (P34913 whole entry, looked up): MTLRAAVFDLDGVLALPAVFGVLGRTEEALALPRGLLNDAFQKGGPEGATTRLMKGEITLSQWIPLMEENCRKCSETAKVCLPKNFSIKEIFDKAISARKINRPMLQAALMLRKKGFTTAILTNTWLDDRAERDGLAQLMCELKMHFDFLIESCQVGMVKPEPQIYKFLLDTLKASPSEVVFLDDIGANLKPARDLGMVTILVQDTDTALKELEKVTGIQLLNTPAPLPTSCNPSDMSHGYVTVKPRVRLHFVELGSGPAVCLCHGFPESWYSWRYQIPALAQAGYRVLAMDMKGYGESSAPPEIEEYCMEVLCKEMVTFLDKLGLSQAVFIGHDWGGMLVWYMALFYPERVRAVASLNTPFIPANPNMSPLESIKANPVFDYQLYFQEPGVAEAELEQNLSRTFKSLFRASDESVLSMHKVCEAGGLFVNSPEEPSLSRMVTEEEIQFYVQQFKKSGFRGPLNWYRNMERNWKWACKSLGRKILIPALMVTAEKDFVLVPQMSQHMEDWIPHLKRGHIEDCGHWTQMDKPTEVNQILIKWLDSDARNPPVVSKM
sdo1 growth = sdo1-depleted yeast growth rescue | S. cerevisiae sdo1-depleted JHY4D growth rescue, OD600 30 h; active compounds read high; pdr5 snq2 efflux-pump mutant strain | z-score at 10 µM | 140,000 tested, 0.21% active | AID 817;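 active = z-score above 3 at both the 24 hr and the 30 hr optical density reads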;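 also: z-score against mean and SD of all compound wells on the same plate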
Measles CPE = protection of cells from measles virus; Measles virus-infected cells, CPE protection, absorbance; protection (pct of control), % at 4 µM; 140,000 tested, 1.5% active; in the data active = protection mostly above about 24%, no sharp cut-off; inactive = mostly below about 26%
sEH inhibitor = inhibitors of human soluble epoxide hydrolase | P34913 | 91,000 tested, 0.34% active | recombinant human sEH enzymatic activity assay | inhibition, % at 2 µM; in the data active = inhibition above about 80%
SDO1 rescue DR = confirmation of growth rescue in SDO1-depleted yeast, bone marrow failure; shares compounds with sdo1 growth; S. cerevisiae JHY4D (SDO1-depleted) growth rescue, OD600, 30 h; active compounds read high; efflux-deficient strain, SNQ2 and PDR5 mutated; OD recovery (no concentration beside the values); 440 tested, 44% active; AID 949;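 active = yeast growth recovered at 30 hours, either rising with dose fitted slope above 0.001 or with average optical density gain above 0.07, some results past the limit were not filed as active; inactive = growth falling with dose or no effect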;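 also: gain in OD600 from 0 h to 30 h averaged across all seven doses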
* = called active by the depositor; / = no result shown.

SMILES | sEH act | sdo1 growth | Measles CPE | sEH inhibitor | SDO1 rescue DR
Cc1ccccc1C1NS(=O)(=O)N=C1N (configuration not stated) | -7 | 0.21 | 6 | 7 | /
CCCc1nnc(NC(=O)CCC(=O)N2CCN(CCOc3ccc(C)cc3)CC2)s1 | 7 | 0.48 | 2 | -5 | /
COc1cc(/C=N/NC(=O)C2(O)c3ccccc3-c3ccccc32)ccc1O | / | 0.41 | 15 | / | /
COc1ccc(C(=O)CSc2cc(C)nc3nc(C)nn23)cc1OC | / | -0.11 | 9 | / | /
Cn1cc(C(CC(=O)O)C(=O)O)c2ccccc21 (configuration not stated) | 9 | 0.94 | 3 | -10 | /
O=c1nc2n(c3ncccc13)CCC2 | 0 | -0.06 | 10 | -1 | /
Cc1cccc(NC(=O)COC(=O)CNC(=O)C2CCCCC2)c1 | -6 | 5.7* | 2 | 5 | 0.067
COc1cccc(C(=O)Nc2ccc(NC(=O)C3CC3)cn2)c1 | 8 | 2.4 | 10 | -8 | 0.084*
CC(C(=O)Nc1cccnc1)N1C(=O)c2ccccc2C1=O (configuration not stated) | / | 4.1* | 26 | / | 0.088*
S=C(NCc1ccco1)N/N=C/c1ccc(Cl)cc1 | / | 8.4* | 6 | / | 0.079*
O=C(CN1C(=O)c2ccccc2S1(=O)=O)Nc1ccc(S(=O)(=O)N2CCCC2)cc1 | -68 | 1.2 | 6 | 68 | /
COc1ccc(NC(=O)c2cccc(S(=O)(=O)N(C)c3ccccc3)c2)cn1 | / | -0.22 | 8 | / | /
CCOC(=O)C(O)(NC(=O)c1cccnc1)C(F)(F)F (configuration not stated) | 3 | 8.1* | 4 | -6 | 0.093*
Cc1ccc2c(CC(=O)NNC(=O)c3ccccc3)coc2c1 | / | 6.7* | 34 | / | 0.084*
COc1ccc(C(=O)NCCc2cn3ccc(C)cc3n2)cc1 | 3 | 1.1 | 29 | -4 | 0.081*
COc1ccc(/C=N\NC(=O)COc2ccc(Cl)cc2Cl)c(C(=O)O)c1OC | / | 2.5 | 14 | / | 0.042
Cc1ccnc(NC(=O)c2sc3ccccc3c2Cl)c1 | / | 3.9* | 6 | / | 0.13*
O=C1COc2ccc(C(=O)COC(=O)c3ccc4ccccc4n3)cc2N1 | -5 | 1.7 | 3 | 8 | 0.099*
O=C(CSc1ncn[nH]1)Nc1nc(-c2ccccc2)ns1 | 5 | 1.4 | 5 | -2 | 0.06
O=C(NCCN1CCOCC1)c1ccc([N+](=O)[O-])cc1[N+](=O)[O-] | 20 | 0.78 | 3 | -17 | /
COc1ccc2nc(SC(C(=O)c3ccccc3)c3ccccc3)nc(C)c2c1 (configuration not stated) | / | 1.4 | 14 | / | 0.066
CC(C)(C)C(=O)COC(=O)c1ccccc1O | -1 | 0.54 | 8 | 4 | /
Cc1ccc(N2CCN(C(=O)N3CCCC3)CC2)cc1C | -9 | -0.49 | 4 | 9 | /
COc1ccc(-c2nc3nc(C)cc(C)n3n2)cc1 | 0 | 13* | 5 | 3 | 0.063
CCC1(C)Cc2ccccc2-c2nc(NCCCO)n(-c3ccccc3)c(=O)c21 (configuration not stated) | -4 | 5.8* | 2 | 1 | 0.074
SMILES | sEH act | sdo1 growth | Measles CPE | sEH inhibitor | SDO1 rescue DR
O=c1oc2ccccc2c2nccnc12 | -5 | 5.4* | 7 | 3 | 0.043
CN(C)C(=O)CCN1CCOCC1 | 2 | 0.02 | 10 | -2 | /
COc1ccc(CNc2nc3c(c(=O)n(Cc4ccc(Br)cc4)c(=O)n3C)n2C)cc1 | 13 | -0.01 | 15 | -13 | 0.069
COc1ccc(-n2cnnc2SCc2cnc(-c3ccccc3)s2)cc1 | 5 | 3.1* | 20 | -7 | 0.082
O=C1N(c2cccc(Cl)c2)C(c2ccccc2)N2CCCN12 (configuration not stated) | / | 1.6 | 11 | / | /
CCc1cccc2c(SCC(=O)NCC3CCCO3)nc(-c3ccc(F)cc3)nc12 (configuration not stated) | 8 | 0.88 | 0 | -6 | 0.042
O=C(CSc1nc(Nc2ccccc2)nc(N2CCOCC2)n1)N1CCCC1 | 4 | 4* | 3 | -6 | 0.1
CN1CCN(c2ccc(Cl)cc2NC(=O)c2ccc(S(=O)(=O)N(C)C)cc2)CC1 | 7 | 4.3* | 11 | -6 | 0.045
CC1(C)NC(=O)N(CC(O)CN2C(=O)NC(C)(C)C2=O)C1=O | 16 | 9.1* | 3 | -16 | 0.13*
O=C(CSc1ncnc2c1oc1ccccc12)Nc1ccccc1F | 10 | 0.18 | 6 | -8 | 0.056
NC(=O)CCn1nc(-c2ccc(Cl)cc2)c2ccccc2c1=O | 6 | 4.3* | 8 | -4 | 0.077*
Cc1ccc(NC(=S)NNC(=O)c2c(Cl)c(C)nn2C)cc1 | / | -0.06 | 9 | / | /
Cc1ccccc1NC(=O)CSc1nnc(-c2ccccc2)n1-c1ccccc1 | -12 | 0.09 | 6 | 13 | /
CSc1nc(N)nc(SCC(=O)Nc2ccc(Cl)cc2)c1C#N | -10 | -1.1 | 11 | 12 | /
CC(=O)Nc1ccc(SCC(=O)N(CCC#N)c2cc(C)cc(C)c2)cc1 | 12 | 3.9* | 9 | -11 | 0.084*
CC(CCc1ccccc1)NC(=O)CSc1nc(N)cc(N)n1 (configuration not stated) | -3 | 13* | 19 | 2 | 0.11*
COc1ccc(C(=O)N=c2nc3ccccn3s2)cc1 | / | 1.9 | 11 | / | 0.085*
COc1ccc(-c2c(C)sc(NC(=O)c3ccnn3C)c2C#N)cc1 | / | 1.7 | 10 | / | 0.085*
COC(=O)c1c(NC(=O)Cc2cccs2)sc2c1CCCC2 | 0 | 7.5* | 27 | 1 | 0.048
Cc1cccc(NC(=O)C2CC(=O)n3cnnc3S2)c1 (configuration not stated) | -8 | -0.73 | 7 | 5 | /
CCCn1nnnc1-c1ccc(Cl)cc1 | -9 | 0.79 | 12 | 12 | /
COC(=O)c1cc(OC)c(OC)cc1NC(=O)Nc1ccc(OC)cc1OC | 10 | 1.6 | 11 | -8 | /
c1cnc(N2CCSCC2)nc1 | -13 | 8.9* | 6 | 16 | 0.052
Cc1ccc(-n2[nH]c(C)c(C=Nc3cc(C)ccn3)c2=O)cc1 | 0 | 9.4* | 3 | 3 | 0.07*
O=c1cc(CO)oc(CN2CCN(c3cccc(C(F)(F)F)c3)CC2)c1O | 6 | 0.44 | 10 | -6 | /
SMILES | sEH act | sdo1 growth | Measles CPE | sEH inhibitor | SDO1 rescue DR
COc1ccc(/C(C)=N/Nc2ccc(C(=O)O)cc2)c(OC)c1 | / | -0.6 | 17 | / | /
CCOc1cc(C2C3=C(CCCC3=O)NC3=C2C(=O)CCC3)cc(Cl)c1O | / | 0.71 | 5 | / | /
CC1/C(=C\c2ccc(Cl)cc2)C(=O)C2CC1C2(C)C (configuration not stated) | 0 | 0.22 | 21 | -1 | /
CCCn1c(SCC(=O)Nc2ccccc2C(=O)OC)nc2c1c(=O)n(C)c(=O)n2C | 6 | 1 | 23 | -2 | /
O=C(NC(=S)N1CCCc2ccccc21)c1ccc(Cl)cc1 | / | 0.15 | 23 | / | /
CC1(C)C(=O)OC(c2ccccc2)C2(CCCC2)C1=O (configuration not stated) | -5 | 3.2* | 18 | 5 | 0.061
Cc1[nH]c2ccccc2c1C(=O)CN1CCN(C2CCCCC2)CC1 | 2 | 9.1* | 3 | -2 | 0.045
Cc1cc(N2CCOCC2)nc(SCC(=O)c2ccccc2)n1 | / | 0.31 | 9 | / | 0.085*
